# Experimental data reported in PubChem BioAssay.
# The source made the active and inactive calls.
# Key:
# [1] = test system: PRMT1 (protein arginine N-methyltransferase 1); test: small molecules binding arginine methyltransferase PRMT1 – biochemical, small-molecule microarray, 635 nm fluorescence, primary screen (AID 1088); details: higher = more signal;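 note: binding of Prmt1 protein to compounds spotted on small-molecule microarray slides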
# [2] = growth effects on S. cerevisiae YJM789 – YJM789 clinical isolate, OD600, 24 h, basal, primary screen (AID 1089); details: higher = more signal, called active from +8 up or from −8 down;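 note: growth of clinical yeast isolate S. cerevisiae YJM 789 seeded 1000 cells per well; test concentration not given here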
# [3] = S. pombe growth modifiers, basal conditions – strain 972, OD600, 24 h, no modulator, primary screen (AID 1090);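 note: basal condition with compound alone and no growth modifier present; test concentration not given here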; details: S. pombe 972 growth, higher = more signal, called active from +8 up or from −8 down
# [4] = budding yeast growth modifiers under rapamycin – strain BY4716, OD600, 96 h, primary screen (AID 1091); note: test concentration not given here; details: S. cerevisiae BY4716 + rapamycin, higher = more signal, called active from +8 up or from −8 down
# [5] = target: Torsin-1A-interacting protein 2 (Homo sapiens) (UniProt Q8NFQ8); test: small molecules binding lysate-expressed LULL1 – cell lysate, human LULL1 lysate, 635/667 nm fluorescence, primary screen (AID 1092); details: small-molecule microarray, hLULL1 lysate binding, 635 nm fluorescence; higher = more signal;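 note: probe is lysate of COS7 cells overexpressing human LULL1; score merges per-feature 667 nm fluorescence with signal-to-noise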
# Sequence of Torsin-1A-interacting protein 2 (Homo sapiens) (Q8NFQ8 whole entry, looked up): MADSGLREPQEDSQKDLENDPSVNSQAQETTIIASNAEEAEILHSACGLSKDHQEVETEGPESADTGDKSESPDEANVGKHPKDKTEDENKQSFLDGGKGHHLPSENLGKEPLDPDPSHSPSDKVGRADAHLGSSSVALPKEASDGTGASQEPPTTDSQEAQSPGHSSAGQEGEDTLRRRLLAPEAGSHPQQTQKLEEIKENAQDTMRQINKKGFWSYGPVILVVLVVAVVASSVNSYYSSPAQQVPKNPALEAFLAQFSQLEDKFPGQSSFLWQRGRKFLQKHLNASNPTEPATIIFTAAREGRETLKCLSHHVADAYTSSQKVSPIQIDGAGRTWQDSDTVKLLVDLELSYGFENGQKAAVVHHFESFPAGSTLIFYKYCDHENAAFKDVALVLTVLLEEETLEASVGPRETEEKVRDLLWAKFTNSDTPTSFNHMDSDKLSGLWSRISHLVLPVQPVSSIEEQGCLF
# [6] = optical density change of DRC41 E. coli – strain DRC41, OD650, 24 h, E. coli filamentation project, primary screen (AID 1093);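 note: MC1000 strain lacking acrAB efflux and sulA so SOS filamentation is blocked; test concentration not given here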; details: E. coli DRC41 growth, higher = more signal, called active from +8 up or from −8 down
# [7] = probe aLefty2 binding to arrayed compounds – biochemical, biotinylated probe, 635/667 nm fluorescence, primary screen (AID 1094); details: small-molecule microarray, higher = more signal;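 note: score merges spot fluorescence near 667 nm with spot signal-to-noise ratio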
# [8] = test system: Noggin (protein binding on small-molecule microarray); test: small molecules binding Noggin protein – biochemical, 635/667 nm fluorescence, primary screen (AID 1095); details: 635 nm fluorescence, higher = more signal;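 note: score merges 667 nm feature fluorescence with signal to noise over triplicate slides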
# [9] = target: Neurogenic locus notch homolog protein 3 (Homo sapiens) (UniProt Q9UM47); test: small molecules binding NOTCH3 protein – biochemical, 635/667 nm fluorescence, primary screen (AID 1096); details: small-molecule microarray, 635 nm fluorescence, higher = more signal
# Sequence of Neurogenic locus notch homolog protein 3 (Homo sapiens) (Q9UM47 whole entry, looked up): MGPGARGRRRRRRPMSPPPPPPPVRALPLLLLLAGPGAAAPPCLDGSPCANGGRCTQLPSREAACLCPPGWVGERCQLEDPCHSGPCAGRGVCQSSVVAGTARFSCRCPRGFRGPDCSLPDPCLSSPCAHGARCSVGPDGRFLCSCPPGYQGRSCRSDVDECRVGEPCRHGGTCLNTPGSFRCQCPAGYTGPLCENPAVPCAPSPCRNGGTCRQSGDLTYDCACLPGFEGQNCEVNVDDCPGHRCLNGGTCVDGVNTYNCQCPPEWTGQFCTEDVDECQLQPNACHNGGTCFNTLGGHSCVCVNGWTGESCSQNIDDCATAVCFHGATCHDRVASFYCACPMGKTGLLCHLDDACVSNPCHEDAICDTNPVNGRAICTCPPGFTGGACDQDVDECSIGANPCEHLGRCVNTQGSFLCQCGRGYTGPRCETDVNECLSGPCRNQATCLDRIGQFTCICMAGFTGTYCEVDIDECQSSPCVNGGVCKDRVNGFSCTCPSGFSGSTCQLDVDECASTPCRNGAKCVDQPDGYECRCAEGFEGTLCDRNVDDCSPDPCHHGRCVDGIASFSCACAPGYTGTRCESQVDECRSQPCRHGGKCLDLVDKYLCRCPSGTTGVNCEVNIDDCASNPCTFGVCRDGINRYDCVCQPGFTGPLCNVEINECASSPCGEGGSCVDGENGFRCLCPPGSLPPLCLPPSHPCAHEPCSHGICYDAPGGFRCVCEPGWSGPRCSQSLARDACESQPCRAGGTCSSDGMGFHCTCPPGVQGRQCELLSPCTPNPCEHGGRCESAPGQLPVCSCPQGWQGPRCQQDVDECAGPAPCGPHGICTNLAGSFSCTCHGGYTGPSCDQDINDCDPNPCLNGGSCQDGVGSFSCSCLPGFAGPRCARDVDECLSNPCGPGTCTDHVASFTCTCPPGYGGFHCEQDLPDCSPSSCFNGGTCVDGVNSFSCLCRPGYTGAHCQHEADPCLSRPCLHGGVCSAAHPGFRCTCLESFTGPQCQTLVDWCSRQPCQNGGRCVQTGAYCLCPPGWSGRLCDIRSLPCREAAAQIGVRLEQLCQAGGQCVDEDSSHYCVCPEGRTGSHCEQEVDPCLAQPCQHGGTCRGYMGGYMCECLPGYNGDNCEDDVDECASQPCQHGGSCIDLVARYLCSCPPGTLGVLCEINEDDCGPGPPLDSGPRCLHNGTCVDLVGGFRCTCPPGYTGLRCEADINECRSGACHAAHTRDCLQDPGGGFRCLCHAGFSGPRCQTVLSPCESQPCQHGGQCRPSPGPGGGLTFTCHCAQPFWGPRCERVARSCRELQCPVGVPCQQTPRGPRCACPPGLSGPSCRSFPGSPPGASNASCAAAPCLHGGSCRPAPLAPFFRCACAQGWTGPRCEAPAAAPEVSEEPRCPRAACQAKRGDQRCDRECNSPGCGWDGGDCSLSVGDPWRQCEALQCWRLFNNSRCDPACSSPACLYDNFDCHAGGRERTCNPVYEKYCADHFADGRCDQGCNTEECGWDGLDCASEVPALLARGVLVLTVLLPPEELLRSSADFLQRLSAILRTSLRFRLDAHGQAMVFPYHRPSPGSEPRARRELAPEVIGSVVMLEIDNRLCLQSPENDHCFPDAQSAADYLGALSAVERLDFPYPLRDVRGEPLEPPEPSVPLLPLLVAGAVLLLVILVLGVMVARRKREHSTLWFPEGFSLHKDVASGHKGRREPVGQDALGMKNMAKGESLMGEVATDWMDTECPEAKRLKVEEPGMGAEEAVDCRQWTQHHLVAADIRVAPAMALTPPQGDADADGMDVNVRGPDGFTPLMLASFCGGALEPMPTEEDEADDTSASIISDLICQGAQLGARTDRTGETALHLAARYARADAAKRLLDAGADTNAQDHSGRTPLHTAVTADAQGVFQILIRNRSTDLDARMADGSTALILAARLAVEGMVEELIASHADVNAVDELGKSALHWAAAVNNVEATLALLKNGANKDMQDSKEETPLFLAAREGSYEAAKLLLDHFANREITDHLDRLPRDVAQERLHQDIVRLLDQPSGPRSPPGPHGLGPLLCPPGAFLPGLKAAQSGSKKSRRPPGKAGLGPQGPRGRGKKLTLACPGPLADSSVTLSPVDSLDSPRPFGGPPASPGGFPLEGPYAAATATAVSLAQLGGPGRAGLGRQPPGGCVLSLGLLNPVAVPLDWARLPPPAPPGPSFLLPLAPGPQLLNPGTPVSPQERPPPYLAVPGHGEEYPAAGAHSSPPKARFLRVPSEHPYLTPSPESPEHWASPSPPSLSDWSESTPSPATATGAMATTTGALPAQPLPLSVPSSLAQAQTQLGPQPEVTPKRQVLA
# [10] = probe aEGFR binding to arrayed compounds – biochemical, biotinylated probe, 635/667 nm fluorescence, primary screen (AID 1097); details: small-molecule microarray, higher = more signal;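 note: probe is a biotinylated anti-EGFR antibody binding compounds printed on slides; score combines fluorescence near 667 nm and signal to noise of each spot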
# [11] = test system: Plasmodium falciparum Sir2 (PF13_0152, Sir2A); test: Plasmodium falciparum Sir2A binding compounds – biochemical, small-molecule microarray, 635 nm fluorescence, primary screen (AID 1098); details: fluorescence 635 nm, higher = more signal;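 note: score merges spot fluorescence intensity with its signal-to-noise ratio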
# [12] = probe aDKK1 binding to arrayed compounds – biochemical, biotinylated probe, 635/667 nm fluorescence, primary screen (AID 1099); details: small-molecule microarray, higher = more signal;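 note: score merges 667nm spot fluorescence with signal to noise across triplicate slides; reference of the scale not given here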
# [13] = probe aCHRDL2 binding to arrayed compounds – biochemical, biotinylated probe, 635/667 nm fluorescence, primary screen (AID 1100); details: small-molecule microarray, higher = more signal
# [14] = change in splice reporter luminescence, either direction, cell-based, HEK293, spliceosome inhibition project, primary screen (AID 1101); details: HEK293 splicing luciferase reporter, 24 h, higher = more signal, called active from +8 up or from −8 down;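 note: HEK293 cells carrying a splicing-competent luciferase reporter gene; test concentration not given here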
# [15] = target: Fibroblast growth factor 10 (Homo sapiens) (UniProt O15520); test: compounds binding fibroblast growth factor 10 – biochemical, small-molecule microarray, 635 nm fluorescence, primary screen (AID 1102); details: FGF10 binding, fluorescence 635 nm, higher = more signal
# Sequence of Fibroblast growth factor 10 (Homo sapiens) (O15520 whole entry, looked up): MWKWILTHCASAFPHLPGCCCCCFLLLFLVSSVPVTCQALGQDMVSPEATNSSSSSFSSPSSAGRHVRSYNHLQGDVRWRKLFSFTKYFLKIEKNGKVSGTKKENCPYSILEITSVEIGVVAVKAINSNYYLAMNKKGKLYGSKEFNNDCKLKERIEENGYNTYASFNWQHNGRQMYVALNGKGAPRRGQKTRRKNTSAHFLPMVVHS
# [16] = test system: glycogen synthase kinase-3 (GSK3A per assay name; protocol says GSK3B); test: compounds binding glycogen synthase kinase-3 – biochemical, small-molecule microarray, 635 nm fluorescence, GSK3A, primary screen (AID 1103); details: fluorescence 635 nm, higher = more signal; note: the record names both GSK3A and GSK3B
# [17] = target: Epidermal growth factor receptor (Homo sapiens) (UniProt P00533); test: compounds binding epidermal growth factor receptor – biochemical, small-molecule microarray, 635 nm fluorescence, primary screen (AID 1104); details: EGFR binding, higher = more signal;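 note: score merges 667 nm emission intensity with spot signal to noise over triplicate slides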
# Sequence of Epidermal growth factor receptor (Homo sapiens) (P00533 whole entry, looked up): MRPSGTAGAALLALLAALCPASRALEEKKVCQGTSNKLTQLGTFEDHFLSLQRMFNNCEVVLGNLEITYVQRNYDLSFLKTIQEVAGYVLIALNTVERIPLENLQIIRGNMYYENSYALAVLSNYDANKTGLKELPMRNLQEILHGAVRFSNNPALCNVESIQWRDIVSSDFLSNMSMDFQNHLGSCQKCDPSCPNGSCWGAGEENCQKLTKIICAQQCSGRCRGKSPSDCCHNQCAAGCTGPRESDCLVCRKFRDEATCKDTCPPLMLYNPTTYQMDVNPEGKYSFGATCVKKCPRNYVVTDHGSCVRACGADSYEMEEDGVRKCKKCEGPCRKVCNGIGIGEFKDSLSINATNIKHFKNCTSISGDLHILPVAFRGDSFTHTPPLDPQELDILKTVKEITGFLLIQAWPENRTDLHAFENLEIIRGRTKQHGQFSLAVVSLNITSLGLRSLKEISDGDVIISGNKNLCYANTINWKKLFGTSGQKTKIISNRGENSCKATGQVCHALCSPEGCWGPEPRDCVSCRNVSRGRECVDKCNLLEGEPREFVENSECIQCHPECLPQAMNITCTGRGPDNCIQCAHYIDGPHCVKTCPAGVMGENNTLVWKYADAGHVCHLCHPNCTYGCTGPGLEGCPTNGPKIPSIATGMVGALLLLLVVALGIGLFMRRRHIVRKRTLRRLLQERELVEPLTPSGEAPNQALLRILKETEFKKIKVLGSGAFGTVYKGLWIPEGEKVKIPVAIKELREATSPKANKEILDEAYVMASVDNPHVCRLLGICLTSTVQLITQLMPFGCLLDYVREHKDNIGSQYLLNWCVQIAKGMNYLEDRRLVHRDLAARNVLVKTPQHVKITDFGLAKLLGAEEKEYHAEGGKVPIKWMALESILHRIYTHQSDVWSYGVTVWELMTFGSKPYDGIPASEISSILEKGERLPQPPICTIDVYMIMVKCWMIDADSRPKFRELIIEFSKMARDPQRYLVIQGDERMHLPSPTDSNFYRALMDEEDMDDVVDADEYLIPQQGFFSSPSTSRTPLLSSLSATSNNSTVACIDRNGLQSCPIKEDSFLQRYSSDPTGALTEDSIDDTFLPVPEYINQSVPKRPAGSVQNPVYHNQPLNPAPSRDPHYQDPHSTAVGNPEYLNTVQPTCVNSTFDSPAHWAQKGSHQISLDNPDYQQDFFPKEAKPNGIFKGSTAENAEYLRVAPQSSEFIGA
# [18] = target: Follistatin-related protein 3 (Homo sapiens) (UniProt O95633); test: compounds binding follistatin-related protein 3 – biochemical, small-molecule microarray, 635 nm fluorescence, primary screen (AID 1105); details: FSTL3 binding, higher = more signal;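 note: score merges emission near 667 nm and signal to noise per printed spot across three slides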
# Sequence of Follistatin-related protein 3 (Homo sapiens) (O95633 whole entry, looked up): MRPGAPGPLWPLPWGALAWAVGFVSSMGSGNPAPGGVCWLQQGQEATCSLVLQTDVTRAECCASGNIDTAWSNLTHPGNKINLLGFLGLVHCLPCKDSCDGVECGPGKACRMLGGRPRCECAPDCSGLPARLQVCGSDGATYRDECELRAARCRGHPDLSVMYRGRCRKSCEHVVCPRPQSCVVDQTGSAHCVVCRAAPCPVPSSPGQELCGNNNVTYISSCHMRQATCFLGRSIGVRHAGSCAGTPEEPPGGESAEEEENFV
# [19] = target: Dickkopf-related protein 1 (Homo sapiens) (UniProt O94907); test: small molecules binding DKK1 protein – biochemical, small-molecule microarray, 635 nm fluorescence scan, primary screen (AID 1106); details: higher = more signal;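 note: score merges emission near 667 nm with signal to noise over three replicate slides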
# Sequence of Dickkopf-related protein 1 (Homo sapiens) (O94907 whole entry, looked up): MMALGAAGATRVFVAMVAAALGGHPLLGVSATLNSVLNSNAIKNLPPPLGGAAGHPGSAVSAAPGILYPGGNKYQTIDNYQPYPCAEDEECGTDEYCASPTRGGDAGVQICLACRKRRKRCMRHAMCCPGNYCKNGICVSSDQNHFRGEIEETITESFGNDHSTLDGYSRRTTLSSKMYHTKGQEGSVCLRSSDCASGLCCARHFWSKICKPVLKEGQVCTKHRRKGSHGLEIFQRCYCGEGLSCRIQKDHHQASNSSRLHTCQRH
# [20] = test system: Inhibin beta A chain (activin A); test: small molecules binding activin A – biochemical, small-molecule microarray, 635 nm fluorescence scan, primary screen (AID 1107); details: INHBA, higher = more signal;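 note: mouse activin A protein probed at 4.33 µg/mL on printed slides; score merges bound-protein fluorescence near 667 nm with spot signal-to-noise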
SMILES,composite z-score [1],z-score [2],z-score [3],z-score [4],composite z-score [5],z-score [6],composite z-score [7],composite z-score [8],composite z-score [9],composite z-score [10],composite z-score [11],composite z-score [12],composite z-score [13],z-score [14],composite z-score [15],composite z-score [16],composite z-score [17],composite z-score [18],composite z-score [19],composite z-score [20]
COc1ccc(NC(=O)O[C@H]2[C@@H]3OC(=O)[C@H](Cc4cccc(Br)c4)C/C=C/C[C@@H](Cc4cccc(Br)c4)C(=O)O[C@H]3[C@@H](OC)O[C@@H]2CO)cc1,1.06,0.337 (inactive),0.505 (inactive),-0.127 (inactive),1.36,0.904 (inactive),0.123,0.331,0.656,-0.067,1.31,0.13,0.387,0.044 (inactive),0.638,0.475,0.4,0.324,0.142,0.735
CC1(C)C(=O)C(c2ccccc2)=C2CN3C(=O)N(CCc4ccccc4)C(=O)C3(Cc3ccc(C(F)(F)F)cc3)C=C21 (stereo not given),-0.362,1.32 (inactive),2.01 (inactive),3.28 (inactive),2.65,-1.21 (inactive),0.208,-0.0717,1.13,0.284,0.9,1.01,1.12,0.701 (inactive),0.472,0.288,-0.0744,0.717,-1.01,0.721
COCC1C2CC[C@H]3C(OCc4ccc(OC)cc4)OC[C@]4(C)[C@H]3C2=C(CN4C(=O)OC(C)(C)C)[C@H](C)C1COC (stereo not given in full),1.57,-1.23 (inactive),-1.18 (inactive),-0.444 (inactive),3.78,-1.22 (inactive),0.0359,0.372,1.05,-0.0656,0.852,0.319,0.482,-1.98 (inactive),1.11,1.32,0.418,1.16,0.207,0.752
CC(C)C(CO)N1C(=O)[C@@H]2[C@H]3C(=O)OCC=C[C@H]3OC23C=CCN(C(C)(C)C)C(=O)[C@@H]13 (stereo not given in full),-0.0274,0.027 (inactive),0.0191 (inactive),0.754 (inactive),-0.963,-0.7 (inactive),-0.168,-0.122,-0.0022,-0.144,1.45,-0.293,-0.348,0.454 (inactive),-1.07,-1.57,-0.257,-0.21,-0.181,0.83
C=C(/C(=C/C[C@H](OC(=O)c1ccncc1)c1ccccc1OCCO)c1cnc2ccccc2c1)C(C)C,1.54,-2.36 (inactive),-0.555 (inactive),2.22 (inactive),2.27,-0.0584 (inactive),-0.0632,1.13,1.02,-0.0828,1.06,-0.117,0.37,0.82 (inactive),1.47,1.06,1.15,1.59,1.07,1.72
Cc1nc2cc(Br)ccc2c(=O)n1Cc1cccc(O)c1,1.57,0.104 (inactive),-1.84 (inactive),-0.973 (inactive),1.16,1.22 (inactive),-0.0607,1.33,-0.108,-0.0474,0.547,-0.136,-0.282,-0.0746 (inactive),0.89,0.768,0.416,0.782,1.16,-0.022
C=CCNC(=O)[C@H]1[C@@H]2C(=O)O[C@@H](c3ccccc3)[C@@H](c3ccccc3)N2[C@@H](c2ccc(OCCO)cc2)[C@]12C(=O)Nc1ccc(C#CCNC(N)=O)cc12,1.56,2.34 (inactive),1.48 (inactive),4.76 (inactive),1.98,0.714 (inactive),0.155,1.1,1.07,0.0562,1.2,0.867,1.05,-0.595 (inactive),1.13,0.332,-0.471,0.65,0.0352,0.624
Cc1c(NC(=O)/C(C#N)=C/c2ccccc2Cl)c(=O)n(-c2ccccc2)n1C,0.315,-1.06 (inactive),-1.76 (inactive),-0.4 (inactive),3.03,0.245 (inactive),-0.158,0.0603,0.259,0.0092,0.633,-0.258,-0.0592,-0.378 (inactive),0.185,-0.046,0.139,0.361,0.491,0.395
NCCCCCNC(=O)[C@@H]1C[C@@H]2C(=O)N3CCC[C@H]3C(=O)N2[C@@H]1c1ccc(O)cc1,0.61,0.758 (inactive),-0.986 (inactive),1.3 (inactive),1.97,1.05 (inactive),0.512,0.408,0.391,0.171,1.1,0.919,0.857,-0.274 (inactive),0.927,1.14,0.114,0.495,0.853,0.98
CCCCC(=C=CC[C@H](O)c1ccc(OCCO)cc1)C[C@H](O)c1cc(Cl)cc(Cl)c1O,1.18,0.294 (inactive),-3.5 (inactive),-0.15 (inactive),1.54,0.0374 (inactive),-0.192,0.563,0.62,-0.183,1.06,-0.0865,0.218,-0.321 (inactive),1.35,0.11,-0.0609,0.17,0.193,0.813
CC(C)C(=C=CC[C@@H](O)c1cccc(OCCO)c1)C[C@@H](O)c1ccccn1,0.504,-0.282 (inactive),-0.361 (inactive),-0.419 (inactive),1.26,0.379 (inactive),-0.283,0.38,0.603,-0.161,0.862,-0.261,-0.315,0.111 (inactive),0.285,-0.366,-0.604,0.0146,0.0852,0.139
